Test results: PubChem BioAssay (NCI)
Compounds without any hit were thinned out: in the full panel of roughly 83,000, 20% have a hit.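 Single-dose data. Exposure time 48 hours. Values below 10 considered active.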 Activity calls are given as the source filed them.

Columns and labels:
Assay in all cases: NCI-60 one-dose screen, 48 h (100 = growth as untreated, 0 = no growth, -100 = all killed)
Settings in all cases: 10 µM unless noted
SR leukemia = tested on: SR leukemia
RPMI-8226 leukemia = tested on: RPMI-8226 leukemia
OVCAR-8 ovarian = tested on: OVCAR-8 ovarian
OVCAR-5 ovarian = tested on: OVCAR-5 ovarian
OVCAR-4 ovarian = tested on: OVCAR-4 ovarian
SK-OV-3 ovarian = tested on: SK-OV-3 ovarian
IGROV1 ovarian = tested on: IGROV1 ovarian
OVCAR-3 ovarian = tested on: OVCAR-3 ovarian
HS 578T breast = tested on: HS 578T breast
NCI/ADR-RES ovarian = tested on: NCI/ADR-RES ovarian
T-47D breast = tested on: T-47D breast
BT-549 breast = tested on: BT-549 breast
MDA-MB-435 melanoma = tested on: MDA-MB-435 melanoma
SW-620 colon = tested on: SW-620 colon
MCF7 breast = tested on: MCF7 breast
HCT-116 colon = tested on: HCT-116 colon
HCC-2998 colon = tested on: HCC-2998 colon
KM12 colon = tested on: KM12 colon
MDA-MB-468 breast = tested on: MDA-MB-468 breast

Measured: growth

COc1ccc(NC(=O)Cn2c(/C=C/c3ccc([N+](=O)[O-])cc3)nc3ccccc3c2=O)cc1
inactive: SR leukemia 88.9% | RPMI-8226 leukemia 90.6% | OVCAR-8 ovarian 45.8% | OVCAR-5 ovarian 76.4% | OVCAR-4 ovarian 16.4% | SK-OV-3 ovarian 33.6% | IGROV1 ovarian 59.6% | OVCAR-3 ovarian 60.2% | HS 578T breast 29.9% | NCI/ADR-RES ovarian 39% | T-47D breast 56.1% | BT-549 breast 106% | MDA-MB-435 melanoma 84.2% | SW-620 colon 70.5% | MCF7 breast 73.9% | HCT-116 colon 35.6% | HCC-2998 colon 67.5% | KM12 colon 82.7% | MDA-MB-468 breast 52%

COc1ccc(SC2c3cc(OC)ccc3Oc3nc(N)c(C#N)c(N)c32)cc1 (stereo not given)
inactive: SR leukemia 29.5% | RPMI-8226 leukemia 56.3% | OVCAR-8 ovarian 87% | OVCAR-5 ovarian 123% | OVCAR-4 ovarian 105% | SK-OV-3 ovarian 113% | IGROV1 ovarian 21.9% | OVCAR-3 ovarian 98.4% | HS 578T breast 81% | NCI/ADR-RES ovarian 91.1% | T-47D breast 77.4% | BT-549 breast 24.5% | MDA-MB-435 melanoma 87.5% | SW-620 colon 69.5% | MCF7 breast 49.2% | HCT-116 colon 78% | HCC-2998 colon 117% | KM12 colon 61.2% | MDA-MB-468 breast 98.6%

Cc1ccccc1NC(=O)c1cccc(NC(=O)CCl)c1
active: MDA-MB-468 breast -0.88%
inactive: SR leukemia 16.4% | RPMI-8226 leukemia 26% | OVCAR-8 ovarian 46.3% | OVCAR-5 ovarian 70.4% | OVCAR-4 ovarian 73.7% | SK-OV-3 ovarian 81.3% | IGROV1 ovarian 29.5% | OVCAR-3 ovarian 49% | HS 578T breast 78% | NCI/ADR-RES ovarian 38.9% | T-47D breast 74.8% | BT-549 breast 39.4% | MDA-MB-435 melanoma 72.7% | SW-620 colon 41.7% | MCF7 breast 19.2% | HCT-116 colon 27.3% | HCC-2998 colon 96.1% | KM12 colon 77.3%

N#CC1=C(c2cccs2)Nc2c(c(-c3ccccc3)nn2-c2ccccc2)C12C(=O)Nc1ccc(Cl)cc12 (stereo not given)
active: OVCAR-5 ovarian 5.03% | HS 578T breast 8.15% | BT-549 breast -21.7% | MDA-MB-468 breast -22.1%
inactive: SR leukemia 12.6% | RPMI-8226 leukemia 13.3% | OVCAR-8 ovarian 28% | OVCAR-4 ovarian 27.2% | SK-OV-3 ovarian 59% | IGROV1 ovarian 24% | OVCAR-3 ovarian 23.1% | NCI/ADR-RES ovarian 33% | T-47D breast 11% | MDA-MB-435 melanoma 41.2% | SW-620 colon 21.3% | MCF7 breast 15.1% | HCT-116 colon 11.5% | HCC-2998 colon 26.1% | KM12 colon 15.3%

COc1ccc(-c2nc3ccc(-c4nnc(SCc5ccccc5)o4)cc3[nH]2)cc1
active: SR leukemia 6.93% | RPMI-8226 leukemia 7.16% | OVCAR-8 ovarian -36.8% | OVCAR-4 ovarian -57.7% | SK-OV-3 ovarian 5.77% | IGROV1 ovarian -17.1% | OVCAR-3 ovarian -33.1% | HS 578T breast -17.5% | NCI/ADR-RES ovarian -65.6% | T-47D breast -41.9% | BT-549 breast -54% | MDA-MB-435 melanoma -29.5% | SW-620 colon 7.51% | MCF7 breast -20.2% | HCT-116 colon -60.5% | MDA-MB-468 breast -23.8%
inactive: OVCAR-5 ovarian 46.8% | HCC-2998 colon 25.4% | KM12 colon 16.5%

COc1ccc2[nH]c(=O)c(CSc3ccccc3Nc3nccc(-c4ccc(Cl)cc4)n3)cc2c1
active: SR leukemia -1.58% | MCF7 breast 7.48%
inactive: RPMI-8226 leukemia 30.4% | OVCAR-8 ovarian 39.5% | OVCAR-5 ovarian 84.7% | OVCAR-4 ovarian 38.3% | SK-OV-3 ovarian 57.7% | IGROV1 ovarian 55.9% | OVCAR-3 ovarian 39.8% | HS 578T breast 37.1% | NCI/ADR-RES ovarian 34.4% | T-47D breast 38% | BT-549 breast 31.6% | MDA-MB-435 melanoma 28.3% | SW-620 colon 50.3% | HCT-116 colon 11.9% | HCC-2998 colon 37.6% | KM12 colon 31.9% | MDA-MB-468 breast 17.3%

O=C(COc1ccc(/C=C2/C(=O)Nc3ccc(Cl)cc32)cc1)Nc1ccc(Br)cc1
active: SR leukemia -35.7% | OVCAR-8 ovarian -44.4% | OVCAR-5 ovarian 3.15% | OVCAR-4 ovarian -54% | SK-OV-3 ovarian -57.8% | IGROV1 ovarian -22.2% | OVCAR-3 ovarian -64.8% | HS 578T breast -14.2% | NCI/ADR-RES ovarian -34% | T-47D breast -22% | BT-549 breast -34.2% | MDA-MB-435 melanoma -1.54% | SW-620 colon 2.56% | MCF7 breast -26.9% | HCT-116 colon -64% | KM12 colon 2.45%
inactive: RPMI-8226 leukemia 14% | HCC-2998 colon 41.6% | MDA-MB-468 breast 38.4%

COC(=O)c1c(C(=O)OC)c2c3ccccc3c3ccccc3n2c1C(=O)C(F)(F)F
inactive: SR leukemia 81.8% | RPMI-8226 leukemia 97.6% | OVCAR-8 ovarian 99.6% | OVCAR-5 ovarian 99.2% | OVCAR-4 ovarian 94.7% | SK-OV-3 ovarian 107% | IGROV1 ovarian 82.9% | OVCAR-3 ovarian 112% | HS 578T breast 99.2% | NCI/ADR-RES ovarian 93.7% | T-47D breast 101% | BT-549 breast 106% | MDA-MB-435 melanoma 102% | SW-620 colon 97.1% | MCF7 breast 91.6% | HCT-116 colon 98.7% | HCC-2998 colon 122% | KM12 colon 106% | MDA-MB-468 breast 92%

O=c1c(-c2nc(-c3ccccc3)c(-c3ccccc3)[nH]2)coc2ccc(F)cc12
inactive: SR leukemia 63.5% | RPMI-8226 leukemia 32.1% | OVCAR-8 ovarian 82.6% | OVCAR-5 ovarian 96.1% | OVCAR-4 ovarian 47.3% | SK-OV-3 ovarian 68.2% | IGROV1 ovarian 62.8% | OVCAR-3 ovarian 33.3% | HS 578T breast 71.6% | NCI/ADR-RES ovarian 51.4% | T-47D breast 22.1% | BT-549 breast 70.8% | MDA-MB-435 melanoma 65.4% | SW-620 colon 51% | MCF7 breast 25.9% | HCT-116 colon 39.4% | HCC-2998 colon 77.2% | KM12 colon 23.4% | MDA-MB-468 breast 16%

N#Cc1cc(-c2ccc3ncnc(N4CCc5cc(F)c(Cl)cc54)c3c2)cnc1N
inactive: RPMI-8226 leukemia 28.2% | OVCAR-8 ovarian 44.3% | OVCAR-5 ovarian 55.2% | OVCAR-4 ovarian 29.5% | SK-OV-3 ovarian 64.3% | OVCAR-3 ovarian 16.6% | NCI/ADR-RES ovarian 47.2% | T-47D breast 25.8% | MDA-MB-435 melanoma 39.2% | SW-620 colon 25.2% | HCT-116 colon 33.2% | HCC-2998 colon 50.1% | KM12 colon 67.2%
active: SR leukemia -25.7% | IGROV1 ovarian -16.2% | HS 578T breast -7.07% | BT-549 breast 9.67% | MCF7 breast 4.81% | MDA-MB-468 breast -14.7%

Cc1ccc2nc(SCc3ccccc3F)n(-c3ccccc3)c(=O)c2c1
inactive: SR leukemia 109% | RPMI-8226 leukemia 93.4% | OVCAR-8 ovarian 100% | OVCAR-5 ovarian 116% | OVCAR-4 ovarian 98.9% | SK-OV-3 ovarian 118% | IGROV1 ovarian 105% | OVCAR-3 ovarian 115% | HS 578T breast 96.3% | NCI/ADR-RES ovarian 89% | T-47D breast 81.4% | BT-549 breast 107% | MDA-MB-435 melanoma 111% | SW-620 colon 104% | MCF7 breast 89.2% | HCT-116 colon 68.2% | HCC-2998 colon 109% | KM12 colon 93.7% | MDA-MB-468 breast 89.3%

COc1ccc(N=Nc2c(N)nn3c(N)c(C#N)c(-c4ccc(C)cc4)nc23)cc1
active: RPMI-8226 leukemia 3.4% | T-47D breast 7.1%
inactive: SR leukemia 44.6% | OVCAR-8 ovarian 66.3% | OVCAR-5 ovarian 99.9% | OVCAR-4 ovarian 53.2% | SK-OV-3 ovarian 90.2% | IGROV1 ovarian 33.5% | OVCAR-3 ovarian 15.2% | HS 578T breast 27.7% | NCI/ADR-RES ovarian 62.2% | BT-549 breast 56.2% | MDA-MB-435 melanoma 56.6% | SW-620 colon 67.2% | MCF7 breast 12.5% | HCT-116 colon 45.4% | HCC-2998 colon 73% | KM12 colon 43.5% | MDA-MB-468 breast 32.4%

COc1cccc2nc(Nc3cccc(NC(=O)c4ccc(CN5CCN(C)CC5)c(C(F)(F)F)c4)c3)ccc12
active: SR leukemia -36.1% | RPMI-8226 leukemia -40.2% | OVCAR-8 ovarian -65.2% | OVCAR-5 ovarian -98% | OVCAR-4 ovarian -82.9% | SK-OV-3 ovarian -81.9% | IGROV1 ovarian -87.1% | OVCAR-3 ovarian -36.6% | HS 578T breast -21.1% | NCI/ADR-RES ovarian -89.7% | T-47D breast -75.9% | BT-549 breast -93.7% | MDA-MB-435 melanoma -98.1% | SW-620 colon -92.8% | MCF7 breast -79.2% | HCT-116 colon -66.9% | HCC-2998 colon -96.8% | KM12 colon -51.1% | MDA-MB-468 breast -97.2%

N/C(=N\c1nc2ccc([N+](=O)[O-])cc2s1)NC(=O)Nc1ccccc1Cl
active: OVCAR-8 ovarian 6.87% | OVCAR-4 ovarian -26.5% | OVCAR-3 ovarian -52.8% | MDA-MB-435 melanoma 5.83% | HCT-116 colon -2.76% | MDA-MB-468 breast 0%
inactive: SR leukemia 23.6% | RPMI-8226 leukemia 60.7% | OVCAR-5 ovarian 38.2% | SK-OV-3 ovarian 24.2% | IGROV1 ovarian 55.8% | HS 578T breast 59.7% | NCI/ADR-RES ovarian 37.6% | T-47D breast 26.2% | BT-549 breast 25.9% | SW-620 colon 21.4% | MCF7 breast 36.5% | HCC-2998 colon 86.6% | KM12 colon 38.6%

Nc1cc(-c2c[nH]c3ccc(Br)cc23)nc2cc(-c3c[nH]c4ccccc34)nn12
active: SR leukemia 7.93% | RPMI-8226 leukemia 0.137% | OVCAR-8 ovarian -54.1% | OVCAR-5 ovarian -72.7% | OVCAR-4 ovarian -5.21% | SK-OV-3 ovarian -43.6% | IGROV1 ovarian -77.1% | OVCAR-3 ovarian -34% | HS 578T breast -12.4% | NCI/ADR-RES ovarian -17.9% | T-47D breast -60.5% | BT-549 breast -21.4% | MDA-MB-435 melanoma -75.1% | SW-620 colon -83.2% | MCF7 breast -66.8% | HCT-116 colon -78% | HCC-2998 colon -78.2% | KM12 colon -65.4% | MDA-MB-468 breast -81.8%
